PKA-R1A act: activators of PKA-R1A complex; P00514+P68181; PKA-R1A dissociation, Cy5-IP20 fluorescence polarization; scaled: DMSO 0%, 113 µM cGMP 100%; activation, % at 11.4 µM; actives 0.083% (n = 340,000); AID 504707;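 active means percent activation above the mean of all tested compounds plus 3 SD, cut at about 19% in these data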;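 further: higher means more PKAc released from R1A so a rise in polarization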
PKA-R2B act: activators of human PKA-R2B complex; AID 504700; activation, % at 11.4 µM; actives 0.079% (n = 340,000); P22694+P31323; PKA-R2B holoenzyme dissociation, Cy5-IP20 fluorescence polarization; R2B truncated from residue 108, S112A mutant; 0% DMSO only, 100% 113 µM cGMP;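 active means activation above a cutoff set at the mean over all compounds plus 3 SD, cut at about 18% in these data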;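 further: higher means more holoenzyme dissociation and a rise in polarization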
Target sequence (P31323 whole entry, looked up, other chains not shown, the tested form may be a part): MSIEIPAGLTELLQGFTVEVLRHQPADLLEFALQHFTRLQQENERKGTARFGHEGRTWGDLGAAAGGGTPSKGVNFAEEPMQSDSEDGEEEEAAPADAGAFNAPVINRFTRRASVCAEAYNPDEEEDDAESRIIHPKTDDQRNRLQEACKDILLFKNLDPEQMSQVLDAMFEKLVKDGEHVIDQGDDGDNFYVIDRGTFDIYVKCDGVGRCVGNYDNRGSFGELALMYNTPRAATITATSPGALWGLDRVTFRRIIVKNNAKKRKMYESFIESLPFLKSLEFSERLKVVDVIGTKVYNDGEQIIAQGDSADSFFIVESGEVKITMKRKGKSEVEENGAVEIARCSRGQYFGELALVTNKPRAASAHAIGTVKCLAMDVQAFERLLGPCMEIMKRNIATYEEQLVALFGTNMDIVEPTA
PAFAH1B2 FP inh: blocks human PAF acetylhydrolase 1b catalytic subunit 2 | AID 492953 | actives 1.2% (n = 340,000) | P68402 | inhibition, % at 3.39 µM | recombinant PAFAH1B2, FP-rhodamine activity probe, fluorescence polarization;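 active means inhibition above the mean of all tested compounds plus 3 SD, cut at about 24% in these data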
pPAFAH FP inh: pPAFAH (human) enzyme inhibition | recombinant pPAFAH, FP-rhodamine probe fluorescence polarization | inhibition, % at 3.39 µM | actives 1.5% (n = 330,000) | AID 463082;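 active means inhibition above the mean inhibition across the screen plus 3 SD, cut at about 25% in these data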;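 further: inhibitors block binding of the rhodamine activity-based probe so polarization drops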
PAFAH1B3 FP inh: PAFAH1B3 (human) inhibition; Q15102; recombinant PAFAH1B3, FP-rhodamine probe, fluorescence polarization; inhibition, % at 3.39 µM; actives 0.28% (n = 340,000); AID 492972;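 active means inhibition above the screen-wide average of all tested compounds plus 3 SD, cut at about 25% in these data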
PAFAH2 FP inh: inhibitors of human PAFAH2; recombinant PAFAH2, FP-rhodamine activity probe, fluorescence polarization; AID 492956; actives 0.99% (n = 340,000); inhibition, % at 3.39 µM; Q99487;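 active means inhibition above the mean over all tested compounds plus 3 SD, cut at about 30% in these data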;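 further: inhibitors block probe labeling of enzyme so polarization drops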
Each line names hits and unclear results; the compound was inactive in the other large screens. An excerpt weighted towards active compounds, which were near 2.6% of everything screened.

CC(=O)Nc1sc2c(c1C#N)CCC2	none
O=C(CNS(=O)(=O)c1ccc(Br)s1)NCCc1ccc(Cl)cc1	PAFAH1B2 FP inh 29
O=C(N=Nc1c(O)[nH]c2ccc(F)cc12)c1ccc(NS(=O)(=O)c2cccs2)cc1	none
CN1C(=O)/C(=C/c2cccc(Cl)c2)Sc2ccc(C(=O)N3CCOCC3)cc21	pPAFAH FP inh 28.0
CC(C)[C@H](NC(=O)OCc1ccccc1)C(=O)OCC(=O)NCCc1ccccc1	none
CCOC(=O)C1Nc2ccc(OC(F)(F)F)cc2C2C=CCC12 (stereo not drawn)	none
O=C(COC(=O)c1c(Cl)cccc1Cl)NCc1cccs1	none
S=c1[nH]nc(-c2ccccc2Cl)n1Cc1ccccc1	PAFAH1B2 FP inh 27
O=C(OCC(=O)N1CCc2ccccc2C1)c1ccc(Cl)c([N+](=O)[O-])c1	none
Cc1ccc(CN2CCSc3ccc(C(=O)NCC4CCCO4)cc32)cc1 (stereo not drawn)	pPAFAH FP inh 33
Cc1nn(-c2ccccc2)c(C)c1/C=C/C(=O)OCC(=O)Nc1ccc(C(N)=O)cc1	none
C/C(=N/NS(=O)(=O)c1ccc(C)cc1)c1cccc(NC(=O)c2cccc(Cl)c2)c1	none
O=C(COC(=O)CCOc1ccccc1)Nc1ncc(Cl)cc1Cl	none
Cc1ccc(NS(=O)(=O)c2ccc(C(=O)NCc3ccccn3)cc2)cc1	pPAFAH FP inh 30.6
C=CCNC(=O)c1onc(CSc2ccc(F)c(F)c2)c1C(=O)O	none
O=C(Nc1ccc(Cl)c(S(=O)(=O)N2CCOCC2)c1)c1ccncc1	none
COc1ccccc1CNC(=O)COC(=O)C1CC1	none
CN(C)/C=C1\C=C2C(=O)c3ccccc3N2C1=O	PAFAH1B2 FP inh 28, PAFAH1B3 FP inh 29, PAFAH2 FP inh 36
NC(=O)COC(=O)C1c2ccccc2Oc2ccccc21	none
COc1ccc(NC(=O)CCC(=O)N2CCCC2)c([N+](=O)[O-])c1	none
COc1ccc(C2/C(=C(/O)c3ccc4c(c3)CC(C)O4)C(=O)C(=O)N2CCN2CCOCC2)cc1OC (stereo not drawn)	none (no result: pPAFAH FP inh)
Cc1cc(O)c(C(=O)/C=C/c2ccc(Cl)cc2)c(=O)o1	pPAFAH FP inh 27
CC(=O)C1=C(O)C(=O)N(Cc2ccccc2)C1c1ccc(Cl)cc1 (stereo not drawn)	PAFAH1B2 FP inh 29
O=C1c2ccccc2C(=O)c2c1cccc2-n1nnc2ccccc21	none
Cc1csc(SCC(=O)NC(C)c2ccccc2)n1 (stereo not drawn)	none
COc1cc(NC(=O)CNC(c2ccccc2)c2ccccc2)cc(OC)c1OC	none
CCOc1ccc(CCNC(=O)c2ccc3c(=O)[nH]c4c(C(=O)NC(C)C)sc(=S)n4c3c2)cc1	pPAFAH FP inh 29
CC(=O)Oc1cc(C(=O)OCC(=O)NC23CC4CC(CC(C4)C2)C3)cc(OC(C)=O)c1OC(C)=O	PAFAH1B2 FP inh 64.8, PAFAH2 FP inh 88.5 (no result: pPAFAH FP inh)
COc1cc(O)cc2cc3c(c(O)c12)C(=O)CC(C)(O)O3 (stereo not drawn)	pPAFAH FP inh 25.1
Cn1cccc1C(=O)NCC(c1ccc(F)cc1)N1CCOCC1 (stereo not drawn)	none
COc1ccc(-n2c(SCC(=O)Nc3ccccc3OC)nc(O)cc2=O)cc1	none
CCOC(=O)N/N=C/c1cc(OC)c(O)c(OC)c1	none
Cc1ccc(/C=C2/C(=N)N3N=C(CC(=O)N4CCCC4)SC3=NC2=O)cc1	pPAFAH FP inh 25
Cc1ccc(N(O)C(=O)NCCCCNC(=O)N(O)c2ccc(C)cc2)cc1	none
c1ccc(-c2nc(-c3ccco3)n3ccccc23)cc1	pPAFAH FP inh 25
Cc1ccc(-c2nc(Nc3ccc(O)cc3)c3ccccc3n2)cc1	pPAFAH FP inh 26
Cc1ccccc1CSc1ncnc2ccccc12	pPAFAH FP inh 32
C/C(=N/NS(=O)(=O)c1ccc(Cl)cc1)c1cccc(NC(=O)c2ccc(Cl)cc2Cl)c1	pPAFAH FP inh 25

From PubChem
